The target of assay [1] is Aryl hydrocarbon receptor (Homo sapiens) (UniProt P35869). Description: qHTS assay to identify small molecule that activate the aryl hydrocarbon receptor (AhR) signaling pathway (AID 743085).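 For activation: HG2L7.5c1 human HepG2 liver cells with stably integrated DRE-driven firefly reporter; series mostly up to about 70 µM.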 Note: nearly all actives have a fitted effect of over 15% in size. Note: potency is the fitted concentration of half-maximal effect. The essentials:
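Reporter assay in engineered HepG2 line HG2L7.5c1, whose plasmid carries twenty dioxin responsive elements upstream of firefly luciferase. Treatment lasted 24 h at 37C; ONE-Glo luminescence gauged induction.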
On the technique in general: Quantitative high-throughput screening tests each substance at several concentrations.

The nature of assay [2]: qHTS assay to identify small molecule that activate the aryl hydrocarbon receptor (AhR) signaling pathway - cell viability counter screen (AID 743086).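 Note: HepG2 liver cells carrying the AhR DRE luciferase reporter; series mostly up to about 70 µM; nearly all actives have a fitted effect of over 45% in size.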 The essentials: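 HepG2-AhR-luc (HG2L7.5c1) cells, 4000/well, treated 24 h at 37 C with compound; viability measured as CellTiter-Fluor fluorescence after 30 min in the same wells as the luciferase read.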
In assay [3] the target is Peroxisome proliferator-activated receptor gamma (Homo sapiens) (UniProt P37231). Description: qHTS assay to identify small molecule agonists of the peroxisome proliferator-activated receptor gamma (PPARg) signaling pathway (AID 743094; active = well fitted activation curve with a large enough effect in the signal ratio in the repeat runs, not every such curve was filed as active; the % refers to the signal ratio). An outline of the steps:
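Reporter activation was scored by fluorescence of cleaved LiveBLAzer B/G substrate (1 h, room temperature) in PPARg-bla HEK293H cells previously treated 17 h at 37C with DMSO-dissolved compounds.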

For assay [4] the target is unchanged. Description: qHTS assay to identify small molecule antagonists of the peroxisome proliferator-activated receptor gamma (PPARg) signaling pathway (AID 743191; calls by dose curve; note: series mostly up to about 63 µM; nearly all actives have a fitted effect of over 30% in size). An outline of the steps: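 GeneBLAzer PPARg UAS-bla HEK293H cells, 5 h post-plating, exposed to compounds 17 h at 37C. LiveBLAzer B/G FRET substrate added for 1 h at room temperature; beta-lactamase reporter read by fluorescence intensity.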

Assay [5] can be described thus: qHTS assay to identify small molecule antagonists of the peroxisome proliferator-activated receptor gamma (PPARg) signaling pathway - cell viability counter screen (AID 743194). Note: nearly all actives have a fitted effect of over 55% in size. The essentials: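 Cytotoxicity counter screen in PPARg-bla HEK293H cells, same wells as reporter assay. Compounds plus 50 nM rosiglitazone (final) for 17 h at 37 C, then viability read by CellTiter-Glo luminescence.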

Assay [6] is described as follows: qHTS assay for small molecule agonists of the antioxidant response element (ARE) signaling pathway (AID 743202; active = well fitted activation curve with a large enough effect in the signal ratio in the repeat runs, not every such curve was filed as active; the % refers to the signal ratio). An outline of the steps: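 HepG2 ARE-bla reporter line, 2,000 cells/well; 5 h preincubation 37 C/5% CO2; compound (DMSO) 16 h 37 C; B/G FRET substrate 2 h RT; fluorescence intensity.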
A short description of assay [7]: qHTS assay for small molecule activators of the heat shock response signaling pathway - cell viability counter screen (AID 743209). Note: nearly all actives have a fitted effect of over 50% in size. An outline of the steps:
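Viability of HSE-bla HeLa cells is measured with CellTiter-Glo in the wells already used for the reporter read. Compound exposure lasts 5 h at 37 C, and luminescence is read after 30 min at room temperature.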

A short description of assay [8]: qHTS assay for small molecule activators of the heat shock response signaling pathway (AID 743210; active = well fitted activation curve with a large enough effect in the signal ratio in the repeat runs, with a control signal flat, not every such curve was filed as active; the % refers to the signal ratio;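 note: HeLa cells with beta-lactamase reporter driven by heat shock elements; series mostly up to about 63 µM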). The essentials:
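Beta-lactamase reporter read-out: FRET substrate fluorescence after 2.5 h at RT, following 5 h compound treatment at 37 C of HeLa cells carrying HSE-driven bla reporter; quantitative HTS format.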

Assay [9] in a line: qHTS assay to identify small molecule agonists of the peroxisome proliferator-activated receptor delta (PPARd) signaling pathway - cell viability counter screen (AID 743211). Note: nearly all actives have a fitted effect of over 55% in size. The essentials: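 Multiplexed format: after the 2 h room-temperature LiveBLAzer B/G FRET step, CellTiter-Glo was added to the same wells. Luminescence after 30 min gave cell viability; compound exposure was 17 h at 37C.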

In assay [10] the target is Peroxisome proliferator-activated receptor delta (Homo sapiens) (UniProt Q03181). The assay is described as follows: qHTS assay to identify small molecule agonists of the peroxisome proliferator-activated receptor delta (PPARd) signaling pathway (AID 743212; calls by dose curve). An outline of the steps:
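Read-out: beta-lactamase FRET fluorescence after 2 h room-temperature incubation with LiveBLAzer B/G substrate. Cells were HEK293H carrying a UAS-bla reporter for PPARd, treated at 37 C with DMSO-dissolved compounds.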

A short description of assay [11]: qHTS assay to identify small molecule antagonists of the peroxisome proliferator-activated receptor delta (PPARd) signaling pathway - cell viability counter screen (AID 743213). Note: nearly all actives have a fitted effect of over 50% in size. An outline of the steps:
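Same-well viability: cells pre-incubated 5 h, dosed with compound plus 300 nM L165041, kept 17 h at 37 C, FRET substrate 2 h RT, then CellTiter-Glo 30 min RT and luminescence.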

Assay [12] deals with Peroxisome proliferator-activated receptor delta (Homo sapiens) (UniProt Q03181). Description: qHTS assay to identify small molecule antagonists of the peroxisome proliferator-activated receptor delta (PPARd) signaling pathway (AID 743215; active = well fitted inhibition curve with a large enough effect in the signal ratio in the repeat runs, not every such curve was filed as active; the % refers to the signal ratio;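 note: cells stimulated with agonist L165041 at 300 nM final during compound exposure; series mostly up to about 62 µM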). An outline of the steps:
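Plated HEK293H PPARd-bla cells rested 5 h at 37 C and 5% CO2. Compound, then agonist L165041 at 300 nM final, was added; 17 h at 37 C followed. Substrate loading, 2 h room temperature, fluorescence measured.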

A short description of assay [13]: qHTS assay to identify small molecule agonists of the farnesoid-X-receptor (FXR) signaling pathway - cell viability counter screen (AID 743218). Note: nearly all actives have a fitted effect of over 45% in size. An outline of the steps: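 Viability of FXR-bla HEK 293T cells is measured by ATP-based CellTiter-Glo luminescence following 16 h compound treatment at 37 C and a prior 2 h room-temperature beta-lactamase substrate step.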

Assay [14] in a line: qHTS assay to identify small molecule antagonists of the farnesoid-X-receptor (FXR) signaling pathway - cell viability counter screen (AID 743221; active = well fitted cell-killing curve with a large enough effect in the repeat runs, not every such curve was filed as active; note: nearly all actives have a fitted effect of over 50% in size). The essentials: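 CellTiter-Glo, 30 min RT, luminescence; same wells as the LiveBLAzer FRET read. Cells: FXR-UAS-bla HEK 293T. Treatment: compound with chenodeoxycholic acid 50 uM final, 16 h at 37 C.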
Assay [15] has as its target Vitamin D3 receptor (Homo sapiens) (UniProt P11473). The assay is described as follows: qHTS assay to identify small molecule agonists of the vitamin D receptor (VDR) signaling pathway (AID 743222; calls by dose curve). The essentials:
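Fluorescence from cleaved LiveBLAzer B/G FRET substrate served as readout. VDR-bla cells had been treated 16 h at 37C with test compounds in DMSO, following a 4 h settling period, and substrate was loaded for 2 h at RT.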

Assay [16] is described as follows: qHTS assay to identify small molecule agonists of the vitamin D receptor (VDR) signaling pathway - cell viability counter screen (AID 743224). Note: series mostly up to about 63 µM; nearly all actives have a fitted effect of over 50% in size. The essentials:
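Compounds were pin-transferred onto VDR-bla cells plated 4 h earlier; following 16 h incubation at 37C, cell viability was quantified by CellTiter-Glo luminescence after 30 min at room temperature.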

Assay [17] in a line: qHTS assay for small molecule agonists of the antioxidant response element (ARE) signaling pathway - cell viability counter screen (AID 743203; calls by dose curve; note: nearly all actives have a fitted effect of over 55% in size). The essentials: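 Viability counter screen: stably transfected ARE-bla HepG2 line, 16 hrs compound exposure at 37C/5% CO2, ATP-based CellTiter-Glo luminescence measured in the reporter wells.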
The target in assay [18] is Vitamin D3 receptor (Homo sapiens) (UniProt P11473). The assay is described as follows: qHTS assay to identify small molecule antagonists of the vitamin D receptor (VDR) signaling pathway (AID 743223; active = well fitted inhibition curve with a large enough effect in the signal ratio in the repeat runs, not every such curve was filed as active; the % refers to the signal ratio). An outline of the steps:
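After VDR-bla cells are plated and left 4 h at 37C, DMSO-dissolved compounds and 3 nM (final) calcitriol agonist are added. Incubation continues 16 h at 37C; FRET beta-lactamase substrate then develops 2 h at room temperature.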

Assay [19] has as its target Bile acid receptor (Homo sapiens) (UniProt Q96RI1). The assay is described as follows: qHTS assay to identify small molecule antagonists of the farnesoid-X-receptor (FXR) signaling pathway (AID 743217; active = well fitted inhibition curve with a large enough effect in the signal ratio in the repeat runs, not every such curve was filed as active; the % refers to the signal ratio). An outline of the steps: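 Screen of the Tox21 10K library in quantitative HTS format using FXR-UAS-bla HEK 293T reporter cells. Agonist chenodeoxycholic acid, 50 uM final, added with compounds; 16 h incubation at 37 °C; beta-lactamase FRET fluorescence measured.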

For assay [20] the target is unchanged. Description: qHTS assay to identify small molecule agonists of the farnesoid-X-receptor (FXR) signaling pathway (AID 743220; active = well fitted activation curve with a large enough effect in the signal ratio in the repeat runs, not every such curve was filed as active; the % refers to the signal ratio). The essentials: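 FXR-UAS-bla HEK 293T cells carrying a UAS-driven beta-lactamase reporter were plated for 5 h at 37C/5% CO2, then exposed to DMSO-dissolved Tox21 10K compounds for 16 h at 37C. A LiveBLAzer B/G FRET substrate was loaded for 2 h at room temperature before fluorescence reading.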

Records with an inconclusive call do not appear. Calls of active or inactive are those of the source. Unless noted, calls come from the whole dose curve; as a rule, active = well fitted curve in the direction sought with a large enough effect in the repeat runs; inconclusive = weak or mixed curves; inactive = no such curve, though single readings can be large; an effect the other way counts as inactive or inconclusive.

Chain of Aryl hydrocarbon receptor (Homo sapiens) (P35869 whole entry, looked up): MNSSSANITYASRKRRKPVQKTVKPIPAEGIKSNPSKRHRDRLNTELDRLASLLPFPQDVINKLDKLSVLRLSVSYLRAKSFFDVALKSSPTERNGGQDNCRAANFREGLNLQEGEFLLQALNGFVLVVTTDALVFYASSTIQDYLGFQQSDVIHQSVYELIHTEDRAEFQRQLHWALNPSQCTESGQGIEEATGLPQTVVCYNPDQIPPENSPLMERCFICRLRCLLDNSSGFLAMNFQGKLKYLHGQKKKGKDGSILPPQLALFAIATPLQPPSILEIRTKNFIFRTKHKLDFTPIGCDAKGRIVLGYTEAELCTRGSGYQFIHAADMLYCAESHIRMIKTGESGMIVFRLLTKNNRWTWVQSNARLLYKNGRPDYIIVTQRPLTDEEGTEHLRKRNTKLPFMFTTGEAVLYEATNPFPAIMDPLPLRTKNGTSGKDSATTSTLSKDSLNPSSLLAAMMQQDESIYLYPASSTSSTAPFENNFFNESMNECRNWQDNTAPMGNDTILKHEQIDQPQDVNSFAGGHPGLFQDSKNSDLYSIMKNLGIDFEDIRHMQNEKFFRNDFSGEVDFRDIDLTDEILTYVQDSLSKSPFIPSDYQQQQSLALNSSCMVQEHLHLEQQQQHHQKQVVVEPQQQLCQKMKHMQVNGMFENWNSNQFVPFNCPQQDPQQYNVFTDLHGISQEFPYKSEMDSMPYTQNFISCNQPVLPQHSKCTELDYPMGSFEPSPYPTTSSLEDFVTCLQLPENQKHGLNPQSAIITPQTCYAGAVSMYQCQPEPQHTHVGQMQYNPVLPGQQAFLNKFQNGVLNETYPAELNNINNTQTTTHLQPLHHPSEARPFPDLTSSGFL
Chain of Vitamin D3 receptor (Homo sapiens) (P11473 whole entry, looked up): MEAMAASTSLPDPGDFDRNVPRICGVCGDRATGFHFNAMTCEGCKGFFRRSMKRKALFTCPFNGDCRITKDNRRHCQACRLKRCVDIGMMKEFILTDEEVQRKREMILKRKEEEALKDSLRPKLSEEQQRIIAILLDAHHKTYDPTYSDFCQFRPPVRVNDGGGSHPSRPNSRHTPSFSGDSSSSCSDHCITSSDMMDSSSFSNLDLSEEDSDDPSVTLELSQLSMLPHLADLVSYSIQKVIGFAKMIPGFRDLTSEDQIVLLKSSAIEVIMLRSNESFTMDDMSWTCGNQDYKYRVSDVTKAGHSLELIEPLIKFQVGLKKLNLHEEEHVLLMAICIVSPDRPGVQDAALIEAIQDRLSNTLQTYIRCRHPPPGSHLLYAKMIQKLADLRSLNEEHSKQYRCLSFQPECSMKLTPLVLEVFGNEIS
Chain of Peroxisome proliferator-activated receptor delta (Homo sapiens) (Q03181 whole entry, looked up): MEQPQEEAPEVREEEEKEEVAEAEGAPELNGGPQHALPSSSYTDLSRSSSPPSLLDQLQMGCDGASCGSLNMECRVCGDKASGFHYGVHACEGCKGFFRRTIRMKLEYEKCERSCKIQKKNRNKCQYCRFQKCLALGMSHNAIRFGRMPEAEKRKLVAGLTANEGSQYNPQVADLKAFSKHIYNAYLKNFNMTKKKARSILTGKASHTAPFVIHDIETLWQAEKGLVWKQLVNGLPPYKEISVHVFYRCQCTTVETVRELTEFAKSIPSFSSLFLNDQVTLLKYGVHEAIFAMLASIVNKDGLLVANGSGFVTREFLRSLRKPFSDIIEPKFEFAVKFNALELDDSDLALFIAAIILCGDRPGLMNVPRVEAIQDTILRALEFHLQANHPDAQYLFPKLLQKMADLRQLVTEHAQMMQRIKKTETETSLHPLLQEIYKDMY
Chain of Peroxisome proliferator-activated receptor gamma (Homo sapiens) (P37231 whole entry, looked up): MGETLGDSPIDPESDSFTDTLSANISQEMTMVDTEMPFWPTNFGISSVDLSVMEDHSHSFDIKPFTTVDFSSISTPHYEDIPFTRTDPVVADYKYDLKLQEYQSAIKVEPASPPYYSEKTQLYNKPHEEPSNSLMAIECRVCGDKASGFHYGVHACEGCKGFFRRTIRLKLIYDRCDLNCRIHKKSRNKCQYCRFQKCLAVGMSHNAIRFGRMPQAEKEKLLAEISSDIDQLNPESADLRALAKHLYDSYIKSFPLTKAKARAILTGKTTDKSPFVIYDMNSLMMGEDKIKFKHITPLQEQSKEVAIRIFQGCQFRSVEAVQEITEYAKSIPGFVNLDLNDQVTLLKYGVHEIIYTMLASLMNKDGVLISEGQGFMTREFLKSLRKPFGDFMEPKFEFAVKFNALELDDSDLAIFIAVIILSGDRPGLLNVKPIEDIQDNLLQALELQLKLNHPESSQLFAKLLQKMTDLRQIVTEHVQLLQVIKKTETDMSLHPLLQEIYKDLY
Chain of Bile acid receptor (Homo sapiens) (Q96RI1 whole entry, looked up): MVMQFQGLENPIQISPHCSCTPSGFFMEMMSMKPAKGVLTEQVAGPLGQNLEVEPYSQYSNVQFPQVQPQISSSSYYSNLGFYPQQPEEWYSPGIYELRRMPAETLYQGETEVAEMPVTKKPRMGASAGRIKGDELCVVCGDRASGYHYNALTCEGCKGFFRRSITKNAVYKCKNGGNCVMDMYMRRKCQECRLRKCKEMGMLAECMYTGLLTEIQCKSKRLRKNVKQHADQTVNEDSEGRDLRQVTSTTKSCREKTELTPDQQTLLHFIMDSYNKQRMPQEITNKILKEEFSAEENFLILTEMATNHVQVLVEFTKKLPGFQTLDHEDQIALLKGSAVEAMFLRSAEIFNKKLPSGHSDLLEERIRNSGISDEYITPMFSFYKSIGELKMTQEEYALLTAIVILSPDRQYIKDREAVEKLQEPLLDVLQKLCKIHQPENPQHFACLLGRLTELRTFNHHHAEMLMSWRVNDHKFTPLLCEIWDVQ

Regarding `CC1=CCC(O)(C(C)C)CC1` (stereo not given), the Potency entry in [1], in assay [2], in [3], in [4] and in assay [6] was “inactive” in each case. In addition, the molecule was classed as inactive in assay [5], in assay [7], in [8], in assay [9], in assay [10] and in [11]. For the same molecule, the molecule was classed as inactive in [12], in assay [13], in assay [14], in assay [15] and in assay [16].

For the molecule `CCOC(=O)c1cnc2c(cnn2CC)c1NN=C(C)C`, in assay [1], the Potency is 29.8 µM (active). Also, the Potency entry in assay [2], in assay [3], in [4] and in [6] was “inactive” in each case. Further, the molecule was classed as inactive in [5], in [17], in [7], in [8], in assay [9] and in assay [10]. Further, the molecule was classed as inactive in assay [11], in assay [13], in assay [14], in [18] and in assay [16].

As to `CCOC(=O)CCC(=O)OCC`, the Potency entry in [1], in assay [2], in [3], in assay [4] and in assay [6] was “inactive” throughout. In addition, the result in [5], in assay [17], in assay [7], in [9], in [10] and in [12] was inactive. The result in assay [13], in assay [14] and in assay [18] was inactive.

For `CCCCCCCCCCCCCCCCCCO`, the Potency result in assay [1], in assay [2], in assay [3], in assay [4] and in [6] was “inactive” throughout. The result in [5], in [17], in assay [7], in [8], in [9] and in [10] was inactive. In addition, the molecule was classed as inactive in assay [11], in assay [12], in assay [14] and in [18].

`CCCC[N+](C)(CCCC)CCCC`: the Potency entry in [1], in assay [2], in assay [3], in assay [4] and in [6] was “inactive” in each case. Moreover, the result in [5], in assay [17], in assay [9], in assay [10], in [11] and in assay [12] was inactive. Further, the molecule was classed as inactive in [14], in assay [15], in assay [18] and in assay [16].

Regarding `CCCCN1C=CN(C)C1`, the Potency result in assay [1], in assay [2], in [3], in assay [4] and in assay [6] was “inactive” in each case. The call in [5], in assay [17], in assay [7], in assay [8], in assay [9] and in assay [10] was inactive. Also, the call in assay [12], in assay [13], in [15] and in [18] was inactive.

Turning to `CC(=O)Nc1ccc(OCC(O)CNC(C)C)cc1` (stereo not given), the Potency result in assay [1], in [2], in assay [3], in assay [4] and in assay [6] was “inactive” throughout. Moreover, the call in assay [5], in [17], in assay [7], in assay [8], in assay [9] and in [10] was inactive. The molecule was classed as inactive in assay [11], in assay [12], in [19], in assay [13], in [20] and in [14]. For the same molecule, the outcome in [15], in assay [18] and in assay [16] was inactive.

In the case of `CC(=O)Oc1cccc(C)c1`, the Potency entry in assay [1], in [2], in assay [3] and in assay [4] was “inactive” throughout. The result in assay [5], in [17], in [7], in assay [8], in assay [9] and in assay [10] was inactive. The outcome in [11], in [12], in assay [13] and in assay [14] was inactive.

These data come from PubChem BioAssay (Tox21).
